Reference: PubChem BioAssay (NCATS)
Inconclusive results are not listed. Activity calls are given as the source filed them. Calls follow the shape of the dose curve; as a rule, active = well fitted curve in the direction sought with a large enough effect in the signal ratio; inconclusive = small, poorly fitted or top-dose-only effect, or effect the other way, or a change in a side signal; inactive = no such curve, though single readings can be large or run the other way; the % refers to the signal ratio.

assay: Validation of Assay for Modulators of Lamin A Splicing (AID 1459); settings: Lamin A splicing dual RFP/GFP fluorescence reporter; series mostly up to 9.22 µM;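 also: cells exposed to compound for two days before reading; ratio rise marks activators and ratio drop marks inhibitors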
Procedure, shortened: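 Readout: ratio of GFP (500-530 nm) to RFP (575-640 nm) total object intensity by 488 nm laser-scanning cytometry after 48 hrs. Cells were HeLa S3 clones carrying lamin A-EGFP minigene plus DsRed2 viability reporter; vehicle 0.5% DMSO final.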

Question: With `CCN(CC)c1ncnc2c1ncn2[C@@H]1O[C@H](COP(=O)(O)OP(=O)(O)C(Br)(Br)P(=O)(O)O)[C@@H](O)[C@H]1O` as the molecule, how does the outcome read?
Answer: inactive

Question: Which outcome does the source give for `CCCN(CCC)C1CCc2cccc(O)c2C1` (stereo not given) here?
Answer: inactive

Question: With `CO[C@H]1CC=C2CCN3CCC4=C(CC(=O)OC4)[C@]23C1` as the molecule, how does the outcome read?
Answer: inactive

Question: Which outcome does the source give for `C[C@H](Cc1ccc2c(c1)OC(C(=O)O)(C(=O)O)O2)NC[C@H](O)c1cccc(Cl)c1` here?
Answer: inactive

Question: For `NC(C(=O)O)c1cc(=O)[nH]o1` (stereo not given), which outcome is on record?
Answer: inactive

Question: With `Oc1ccc2c3c1O[C@H]1c4[nH]c5ccccc5c4C[C@@]4(O)C(C2)N(CC2CC2)CCC314` (stereo not given in full) as the molecule, how does the outcome read?
Answer: inactive

Question: Which outcome does the source give for `C#CCN[C@H](C)Cc1ccccc1` here?
Answer: inactive

Question: With `O=C1CC[C@@]2(O)C3Cc4ccc(O)c5c4C2(CCN3CC2CC2)[C@H]1O5` (stereo not given in full) as the molecule, how does the outcome read?
Answer: inactive

Question: For `CC12NC(Cc3ccccc31)c1ccccc12` (stereo not given), which outcome is on record?
Answer: inactive

Question: For `C=CCN1C[C@@H](C)N([C@H](c2ccc(C(=O)N(CC)CC)cc2)c2cccc(OC)c2)C[C@@H]1C`, which outcome is on record?
Answer: inactive

Question: For `COc1cc(CC(C)N)c(OC)cc1I` (stereo not given), which outcome is on record?
Answer: inactive

Question: Which outcome does the source give for `CC(N)Cc1c[nH]c2ccc(O)cc12` (stereo not given) here?
Answer: inactive

Question: Which outcome does the source give for `N[C@@H](CCl)C(=O)O` here?
Answer: inactive

Question: With `C[Se]C[C@H](N)C(=O)O` as the molecule, how does the outcome read?
Answer: inactive

Question: Which outcome does the source give for `NCC(O)c1cc(O)c(O)cc1F` (stereo not given) here?
Answer: inactive

Question: With `CC1OC1P(=O)(O)O` (stereo not given) as the molecule, how does the outcome read?
Answer: inactive

Question: With `CC(C)(C)c1o[nH]c(=O)c1CC(N)C(=O)O` (stereo not given) as the molecule, how does the outcome read?
Answer: inactive

Question: For `NC(Cc1cc(O)c(O)cc1O)C(=O)O` (stereo not given), which outcome is on record?
Answer: inactive

Question: For `COc1ccc2c(c1)C13CCCCC1C(C2)N(C)CC3` (stereo not given), which outcome is on record?
Answer: inactive

Question: With `COC(=O)N1CCN(C(=O)Cc2ccc(Cl)c(Cl)c2)C(CN2CCCC2)C1` (stereo not given) as the molecule, how does the outcome read?
Answer: inactive
